# In PubChem BioAssay (NCATS):
# Several values for one entry are separate records, joined by “and”; a condition that tells them apart may be missing. Identical values can stand only once. Inconclusive results are not listed. Some structures have more than one record in an assay (separate samples or runs), and their calls can disagree. Activity calls are given as the source filed them. Unless noted, the call rests on the fitted dose curve; in most records, active means well fitted curve in either direction with a large enough effect (not every such curve was filed as active); inconclusive means small, poorly fitted or top-dose-only effect, or another doubt; inactive means flat fitted curve, though single readings scatter.
# Experiments:
# [1] = AP1 Signaling Pathway (AID 357);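 further: ME-180 reporter cells stimulated with EGF at its EC50 level; on the % scale 0 is the no-effect control and ±100 the full control effect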
# Method in brief: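 Read-out was the 460nm/530nm emission ratio (excitation 405nm) after CCF4 loading for 2.5 hours at room temperature. Cells carried an AP-1-driven beta-lactamase reporter, were stimulated with EC50 EGF plus compound for 5 hours, and AC50 values came from titrations.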
# [2] = target: Cytochrome P450 1A2 (Homo sapiens) (UniProt P05177); experiment: p450-cyp1a2 (AID 410; calls by dose curve; further: potency means the concentration at half of the fitted maximal effect;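 on activity change, negative = inhibition: -100% = full effect of reference inhibitor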)
# Method in brief: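 20nM CYP1A2 with 100uM Luciferin-ME (at Km) in 100mM KPO4; compound preincubated 10 min, NADPH regeneration added, 60 min at room temperature. Luciferin quantified by luminescence after detection reagent; normalized to 57 uM furafylline.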
# [3] = Cell Viability - BJ (AID 421; calls by dose curve;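 further: potency means the concentration at half of the fitted maximal effect; cells exposed to compound for 40 hours at 37 °C before readout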); conditions: BJ fibroblast viability, qHTS
# Method in brief: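 Normal human BJ foreskin fibroblasts, 1500/well in complete medium, treated 40 hr at 37 °C. Cellular ATP by CellTiter-Glo luminescence; normalized to DMSO and 100 uM tamoxifen, AC50 from Hill fit.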
# [4] = Cell Viability - Hek293 (AID 427;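 active means compounds whose dose-response curve shows a full or clear partial loss of cell viability, called from curve shape rather than a numeric limit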;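 further: potency means the concentration at half of the fitted maximal effect; cells exposed to compound for 40 hours at 37 °C before reading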); conditions: qHTS
# Method in brief: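 HEK293 cells in complete medium were exposed to compound for 40 hr at 37 °C, then cellular ATP was read by CellTiter-Glo luminescence. Data were normalized to DMSO (basal) and 100 uM tamoxifen (100% inhibition), and AC50 came from Hill fits.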
# [5] = Cell Viability - HepG2 (AID 433; calls by dose curve;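 further: potency means the concentration at half of the fitted maximal effect; potency for ATP loss meaning cytotoxicity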); conditions: qHTS
# Method in brief: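 Cytotoxicity read as ATP loss (CellTiter-Glo luminescence) after 40 hr compound exposure of HepG2, 1500 cells/well, 37 °C. AC50 by Hill equation; 0% set by DMSO, 100% inhibition by 100 uM tamoxifen.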
# [6] = Cell Viability - MRC5 (AID 434; calls by dose curve;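 further: potency means the concentration at half of the fitted maximal effect; potency reflects cytotoxicity seen as loss of intracellular ATP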); conditions: MRC5 lung fibroblast viability, qHTS
# Method in brief: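 MRC5 normal human lung fibroblasts (1500/well) were treated with compounds for 40 hr at 37 °C in complete medium, and viable cells were measured as intracellular ATP by CellTiter-Glo luminescence. AC50 came from Hill fits, normalized to DMSO and 100 uM tamoxifen.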
# [7] = NFAT Signaling Pathway (AID 444); conditions: Jurkat NFAT-bla M1, carbachol, beta-lactamase ratio, 5 h;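 further: carbachol stimulus at about its EC50 of 1 µM final; on the % scale 0 is the no-effect control and ±100 the full control effect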
# Method in brief: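 Jurkat cells carrying an NFAT-driven β-lactamase reporter and co-transfected muscarinic M1 receptor were treated with compound plus carbachol (1 uM final, an EC50 level) for 5 h at 37 °C. CCF4 loading followed for 1 h at RT; 460/530 nm ratio gave %activity.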
# [8] = Stat Signaling Pathway (AID 446);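 further: ME-180 cervical cancer cells given 40 pM IL-6 alongside compound; SIE-controlled beta-lactamase reporter measured as 460/530 nm FRET emission ratio; on the % scale 0 is the no-effect control and ±100 the full control effect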
# Method in brief: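 ME-180 cells carrying a SIE-driven beta-lactamase reporter are stimulated with 40 pM IL-6 for 5 h at 37C in the presence of compound. The 460/530 nm FRET substrate ratio is read after 2.5 h at RT. Data are normalised to 300 pM IL-6 and to 125 nM JAK inhibitor controls.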
# [9] = target: Glucocorticoid receptor (Homo sapiens) (UniProt P04150); experiment: GR-GFP Redistribution (AID 450;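 active means compounds whose dose series gives a full or clear partial fitted curve of increased nuclear translocation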; further: potency means the concentration at half of the fitted maximal effect); conditions: U2OS GR-GFP nuclear translocation, laser cytometry, 2 h
# [10] = target: Glucocorticoid receptor (Homo sapiens) (UniProt P04150); experiment: GR-EFC Redistribution (AID 451; calls by dose curve; further: potency means the concentration at half of the fitted maximal effect); conditions: CHO-K1 GR-EFC translocation, beta-gal luminescence, 2 h
# Method in brief: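 CHO-K1 cells stably expressing nuclear-localized β-gal enzyme acceptor and GR fused C-terminally to the enzyme donor fragment; ligand-driven nuclear translocation restores β-gal by complementation. Compounds titrated up to 46 uM final, 2 h at 37 °C; luminescence read.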
# [11] = target: Mitogen-activated protein kinase 10 (Mus musculus) (UniProt Q61831); experiment: JNK3 AlphaScreen Assay (AID 530);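 further: kinase came from lysate of stimulated human HepG2 cells; signal reports phosphorylation of biotinylated GST-cJun 1-79 at Ser73 with 10 µM ATP; on the % scale 0 is the no-effect control and ±100 the full control effect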
# Method in brief: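 Inhibitors reduce antibody binding to phosphorylated biotin-cJun, lowering AlphaScreen luminescence. Lysates from HepG2 cells pre-activated by IL-1beta plus TNF-alpha supplied JNK3; compounds were titrated.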
# [12] = Cell Viability - N2a (AID 540; active means well fitted curve in the direction sought with a large enough effect; an effect the other way counts as inactive or inconclusive;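 further: plate controls were DMSO alone for no effect and tamoxifen control for full effect; nearly all actives have a fitted effect of over 45% in size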); conditions: N2a mouse neuroblastoma cell viability; activity change, negative = cytotoxicity: at 92.2 µM (top of the series)
# Method in brief: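 Mouse neuroblastoma N2a cells, 1500/well, exposed to compounds 40 h at 37 °C in complete medium. Viability measured as cellular ATP by CellTiter-Glo luminescence; AC50 from Hill fits of concentration-response.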
# [13] = Cell Viability - NIH 3T3 (AID 541; active means well fitted curve in the direction sought with a large enough effect; an effect the other way counts as inactive or inconclusive; further: nearly all actives have a fitted effect of over 25% in size; further: potency means the concentration at half of the fitted maximal effect;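 on activity change, negative = cytotoxicity: plate controls were DMSO alone for no effect and tamoxifen positive control for full effect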); conditions: NIH 3T3 cell viability, qHTS; activity change, negative = cytotoxicity: at 92.2 µM (top of the series)
# Method in brief: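 Mouse NIH 3T3 fibroblasts, 1000 cells/well, rested 5 hr at 37 °C, then exposed to compound for 40 hr at 37 °C in complete medium. Viability read as intracellular ATP by CellTiter-Glo luminescence; AC50 from Hill-equation fits of concentration-response data.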
# [14] = Cell Viability - HUV-EC-C (AID 542; active means well fitted curve in the direction sought with a large enough effect; an effect the other way counts as inactive or inconclusive; further: on the % scale 0 is the no-effect control and ±100 the full control effect; nearly all actives have a fitted effect of over 35% in size)
# Method in brief: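 HUV-EC-C human vascular endothelial cells, 1000/well, exposed to compound for 40 hr at 37 °C in complete medium. Intracellular ATP was read by CellTiter-Glo luminescence. AC50 came from Hill-equation fits of concentration-response data.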
# [15] = Cell Viability - SH-SY5Y (AID 544; active means well fitted curve in the direction sought with a large enough effect; an effect the other way counts as inactive or inconclusive; further: nearly all actives have a fitted effect of over 55% in size; further: potency means the concentration at half of the fitted maximal effect;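 on viability change, negative = cytotoxic: 0% = DMSO alone and -100% = 100 µM tamoxifen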); conditions: SH-SY5Y neuroblastoma cell viability; viability change, negative = cytotoxic: at 92.2 µM (top of the series)
# Method in brief: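 SH-SY5Y human neuroblastoma cells (1500/well) incubated 5 h, then compound-treated 40 h at 37 °C in complete medium. Viability read as intracellular ATP by CellTiter-Glo luminescence after 20 min; AC50 from Hill-equation fits of qHTS concentration-response.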
# [16] = Cell Viability - Jurkat (AID 426;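 active means dose-dependent loss of cell ATP signal giving a full or clear fitted curve, ranked by lower potency value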; further: potency means the concentration at half of the fitted maximal effect); conditions: qHTS
# Method in brief: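 Jurkat (Clone E6-1) cells, 5000/well in complete medium, exposed to compounds for 40 hr at 37C; intracellular ATP measured by CellTiter-Glo luminescence after 20 min at room temperature. AC50 from Hill fits.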
# [17] = Cell Viability - H-4-II-E (AID 543; active means well fitted curve in the direction sought with a large enough effect; an effect the other way counts as inactive or inconclusive; further: nearly all actives have a fitted effect of over 35% in size; further: potency means the concentration at half of the fitted maximal effect)
# Method in brief: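 Rat hepatoma H-4-II-E cells, 1500 per well, treated 40 h at 37 °C in complete medium. Cellular ATP read by CellTiter-Glo luminescence; AC50 from Hill fits of concentration-response.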
# [18] = Cell Viability - Renal Proximal Tubule (AID 545; active means well fitted curve in the direction sought with a large enough effect; an effect the other way counts as inactive or inconclusive;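 further: 0% = DMSO only and -100% = 100 µM tamoxifen; nearly all actives have a fitted effect of over 40% in size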)
# Method in brief: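 Viability taken as intracellular ATP (CellTiter-Glo luminescence) after 40 hr, 37 °C compound treatment of primary proximal tubule cells from rat kidney, 1000 cells/well; Hill-equation fits of qHTS concentration-response data gave AC50.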
# [19] = Cell Viability - SK-N-SH (AID 435; calls by dose curve; further: potency means the concentration at half of the fitted maximal effect); conditions: SK-N-SH neuroblastoma cell viability qHTS
# Method in brief: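 qHTS cytotoxicity: CellTiter-Glo ATP luminescence after 40 h compound exposure of human neuroblastoma SK-N-SH cells at 37 °C. AC50 derived by Hill-equation fitting, with DMSO as basal and 100 uM tamoxifen as full inhibition.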
# [20] = target: Lysosomal acid glucosylceramidase (Homo sapiens) (UniProt P04062); experiment: Glucocerebrosidase-p2 (AID 348; in the data active means potency below about 10 µM; further: potency means the concentration at half of the fitted maximal effect); conditions: purified GBA, blue fluorogenic substrate, 40 min
# Method in brief: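 Compounds titrated from 0.6 nM upwards against 0.2 nM enzyme in pH 5.9 citric acid/KH2PO4, taurocholate, tween-20; blue fluorogenic substrate 80 uM, 40 min room temperature, stopped and read Ex 365/Em 440 for AC50.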
# Sequence of Glucocorticoid receptor (Homo sapiens) (P04150 whole entry, looked up, the tested form may be a part): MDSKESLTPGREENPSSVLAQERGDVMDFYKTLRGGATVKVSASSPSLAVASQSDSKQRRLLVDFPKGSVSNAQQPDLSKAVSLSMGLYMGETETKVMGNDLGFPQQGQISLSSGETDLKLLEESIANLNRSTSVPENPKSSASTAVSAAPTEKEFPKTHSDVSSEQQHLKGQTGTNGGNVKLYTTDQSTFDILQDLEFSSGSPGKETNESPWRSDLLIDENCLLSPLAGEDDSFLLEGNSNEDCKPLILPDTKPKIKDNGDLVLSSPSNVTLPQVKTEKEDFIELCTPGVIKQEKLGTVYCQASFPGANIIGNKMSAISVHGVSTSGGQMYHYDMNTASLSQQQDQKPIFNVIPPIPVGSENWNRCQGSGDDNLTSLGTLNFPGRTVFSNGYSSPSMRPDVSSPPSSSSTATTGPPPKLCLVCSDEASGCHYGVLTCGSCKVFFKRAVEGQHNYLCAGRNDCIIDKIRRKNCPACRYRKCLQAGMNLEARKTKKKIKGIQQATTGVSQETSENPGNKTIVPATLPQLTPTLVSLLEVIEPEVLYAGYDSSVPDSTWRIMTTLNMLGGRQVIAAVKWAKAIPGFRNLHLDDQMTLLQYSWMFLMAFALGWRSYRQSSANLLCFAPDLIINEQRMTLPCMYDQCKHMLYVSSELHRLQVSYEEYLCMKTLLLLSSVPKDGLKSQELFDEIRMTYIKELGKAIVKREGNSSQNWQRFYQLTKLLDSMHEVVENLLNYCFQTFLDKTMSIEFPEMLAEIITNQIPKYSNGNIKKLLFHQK
# Sequence of Cytochrome P450 1A2 (Homo sapiens) (P05177 whole entry, looked up): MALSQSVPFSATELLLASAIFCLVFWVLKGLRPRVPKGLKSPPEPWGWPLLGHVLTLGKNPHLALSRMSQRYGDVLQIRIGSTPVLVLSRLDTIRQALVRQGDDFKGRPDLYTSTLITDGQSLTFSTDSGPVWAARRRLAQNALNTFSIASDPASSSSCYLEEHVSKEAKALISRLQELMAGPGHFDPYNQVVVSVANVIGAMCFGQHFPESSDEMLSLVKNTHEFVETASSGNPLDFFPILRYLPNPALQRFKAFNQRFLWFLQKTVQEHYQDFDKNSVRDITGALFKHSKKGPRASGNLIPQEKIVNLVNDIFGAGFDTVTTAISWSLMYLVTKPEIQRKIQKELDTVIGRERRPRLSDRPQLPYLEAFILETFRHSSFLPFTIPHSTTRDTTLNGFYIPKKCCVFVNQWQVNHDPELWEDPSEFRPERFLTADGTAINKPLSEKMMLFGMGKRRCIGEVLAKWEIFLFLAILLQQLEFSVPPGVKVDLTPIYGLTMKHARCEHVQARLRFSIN
# Sequence of Lysosomal acid glucosylceramidase (Homo sapiens) (P04062 whole entry, looked up): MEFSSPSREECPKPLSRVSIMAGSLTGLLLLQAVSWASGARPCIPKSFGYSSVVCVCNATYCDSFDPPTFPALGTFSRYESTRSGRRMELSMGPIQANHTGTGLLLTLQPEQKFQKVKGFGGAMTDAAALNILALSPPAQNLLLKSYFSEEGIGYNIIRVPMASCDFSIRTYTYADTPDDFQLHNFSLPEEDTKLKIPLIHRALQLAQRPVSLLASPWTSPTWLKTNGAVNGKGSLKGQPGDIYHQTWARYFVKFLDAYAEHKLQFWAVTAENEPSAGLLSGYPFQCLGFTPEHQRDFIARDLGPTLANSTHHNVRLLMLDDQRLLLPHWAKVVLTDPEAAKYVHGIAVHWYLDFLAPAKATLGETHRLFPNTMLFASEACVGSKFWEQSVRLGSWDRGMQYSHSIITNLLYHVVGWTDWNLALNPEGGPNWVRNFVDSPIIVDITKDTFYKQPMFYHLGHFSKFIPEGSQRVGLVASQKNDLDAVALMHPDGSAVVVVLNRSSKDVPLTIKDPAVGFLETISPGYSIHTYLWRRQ
smiles,measurement,setting,value
O=c1c(-c2ccc(O)cc2)coc2cc(O)cc(O)c12,outcome,[1],inactive
same,Potency,[2],10 µM (active) and 5.01 µM (active)
same,Potency,[3],> 92 µM (inactive)
same,Potency,[4],> 92 µM (inactive)
same,Potency,[5],> 92 µM (inactive)
same,Potency,[6],> 92 µM (inactive)
same,"activity change, negative = inhibition",[7]; at 38 µM (top of the series),-8.04% (inactive)
same,outcome,[8],inactive
same,Potency,[9],> 46 µM (inactive)
same,Potency,[10],> 46 µM (inactive)
same,outcome,[11],inactive
same,"activity change, negative = cytotoxicity",[12],0.0672% (inactive)
same,Potency,[13],25.1 µM (active)
same,outcome,[14],inactive
same,"viability change, negative = cytotoxic",[15],-86.9% (active)
CC(C)C(=O)Nc1ccc([N+](=O)[O-])c(C(F)(F)F)c1,outcome,[1],inactive
same,Potency,[2],2 µM (active) and 316 nM (active)
same,Potency,[16],> 92 µM (inactive)
same,Potency,[4],53.5 µM (inactive)
same,Potency,[5],> 92 µM (inactive)
same,Potency,[6],> 92 µM (inactive)
same,"activity change, negative = inhibition",[7]; at 17.2 µM (top of the series),-0.457% (inactive)
same,"activity change, negative = inhibition",[7]; at 38 µM (top of the series),9.16% (inactive)
same,outcome,[8],inactive
same,outcome,[11],inactive
same,"activity change, negative = cytotoxicity",[12],-119% (active)
same,outcome,[14],inactive
same,Potency,[17],39.8 µM (active)
same,Potency,[15],inactive
same,Potency,[18],inactive
COc1ccc2[nH]cc(CCNC(C)=O)c2c1,outcome,[1],inactive
same,Potency,[3],> 92 µM (inactive)
same,Potency,[16],> 92 µM (inactive)
same,Potency,[4],> 92 µM (inactive)
same,Potency,[5],> 92 µM (inactive)
same,Potency,[6],> 92 µM (inactive)
same,Potency,[19],> 92 µM (inactive)
same,"activity change, negative = inhibition",[7]; at 17.2 µM (top of the series),-17.4% (inactive)
same,"activity change, negative = inhibition",[7]; at 38 µM (top of the series),14.9% (inactive)
same,outcome,[8],inactive
same,Potency,[9],> 46 µM (inactive) and > 20.6 µM (inactive)
same,Potency,[10],> 46 µM (inactive) and > 20.6 µM (inactive)
same,outcome,[11],inactive
same,"activity change, negative = cytotoxicity",[12],-15.6% (inactive) and 3.75% (inactive)
same,Potency,[13],inactive
same,outcome,[14],inactive
same,Potency,[17],inactive
same,Potency,[15],inactive
same,Potency,[18],inactive
Nc1nnc(-c2cccc(Cl)c2Cl)c(N)n1,outcome,[1],inactive
same,Potency,[2],inactive
same,"activity change, negative = inhibition",[7]; at 17.2 µM (top of the series),-16.5% (inactive)
same,"activity change, negative = inhibition",[7]; at 38 µM (top of the series),15.4% (inactive)
same,outcome,[8],inactive
same,outcome,[11],inactive
NS(=O)(=O)c1cc2c(cc1Cl)NCNS2(=O)=O,outcome,[1],inactive
same,Potency,[3],> 92 µM (inactive)
same,Potency,[16],> 92 µM (inactive)
same,Potency,[4],> 92 µM (inactive)
same,Potency,[5],> 92 µM (inactive)
same,Potency,[6],> 92 µM (inactive)
same,Potency,[19],> 92 µM (inactive)
same,"activity change, negative = inhibition",[7]; at 17.2 µM (top of the series),3.92% (inactive) and 9.7% (inactive)
same,"activity change, negative = inhibition",[7]; at 38 µM (top of the series),0.292% (inactive)
same,outcome,[8],inactive
same,Potency,[9],> 46 µM (inactive) and > 20.6 µM (inactive)
same,Potency,[10],> 46 µM (inactive) and > 20.6 µM (inactive)
same,outcome,[11],inactive
same,"activity change, negative = cytotoxicity",[12],-6.72% (inactive)
same,Potency,[13],inactive
same,outcome,[14],inactive
same,Potency,[17],inactive
same,Potency,[15],inactive
same,Potency,[18],inactive
Cn1cnc2c1c(=O)[nH]c(=O)n2C,outcome,[1],inactive
same,"activity change, negative = inhibition",[7]; at 17.2 µM (top of the series),-1.3% (inactive) and 20% (inactive)
same,"activity change, negative = inhibition",[7]; at 38 µM (top of the series),4.74% (inactive)
same,outcome,[8],inactive
same,Potency,[9],> 46 µM (inactive) and > 20.6 µM (inactive)
same,Potency,[10],> 46 µM (inactive) and > 20.6 µM (inactive)
same,outcome,[11],inactive
CN(C)CCC=C1c2ccccc2C=Cc2ccccc21,Potency,[20],> 11.4 µM (inactive)
same,Potency,[2],inactive and 12.6 µM (active)
same,"activity change, negative = inhibition",[7]; at 7.69 µM (top of the series),-78.7% (active)
same,outcome,[8],inactive
same,Potency,[9],> 46 µM (inactive) and > 20.6 µM (inactive)
same,Potency,[10],> 46 µM (inactive) and > 20.6 µM (inactive) and > 9.22 µM (inactive)
same,outcome,[11],inactive
CN1C(C(=O)Nc2ccccn2)=C(O)c2ccccc2S1(=O)=O,outcome,[1],inactive
same,Potency,[2],inactive and 20 µM (active)
same,"activity change, negative = inhibition",[7]; at 17.2 µM (top of the series),9.4% (inactive) and 2.14% (inactive) and -3.58% (inactive)
same,"activity change, negative = inhibition",[7]; at 38 µM (top of the series),-8.1% (inactive)
same,outcome,[8],inactive
same,Potency,[9],> 46 µM (inactive) and > 20.6 µM (inactive)
same,Potency,[10],> 46 µM (inactive) and > 20.6 µM (inactive)
same,outcome,[11],inactive
CC(COc1ccccc1)N(CCCl)Cc1ccccc1 (stereo unspecified),outcome,[1],inactive
same,Potency,[3],> 92 µM (inactive)
same,Potency,[5],38.6 µM (active)
same,Potency,[6],> 92 µM (inactive)
same,outcome,[8],inactive
same,Potency,[9],> 20.6 µM (inactive)
same,outcome,[11],inactive
same,"activity change, negative = cytotoxicity",[12],-85.6% (active)
same,Potency,[15],31.6 µM (active)
CC[C@@]1(O)C(=O)OCc2c1cc1n(c2=O)Cc2cc3c(CN(C)C)c(O)ccc3nc2-1,Potency,[20],> 11.4 µM (inactive)
same,"activity change, negative = inhibition",[2],-17.9% [at 2.29 µM] (inactive)
same,Potency,[9],> 46 µM (inactive)
same,Potency,[10],> 9.22 µM (inactive)
same,"activity change, negative = inhibition",[11],4.05% [at 11.4 µM] (inactive)
Clc1ccc2c(c1)C(N1CCNCC1)=Nc1ccccc1O2,outcome,[1],inactive
same,Potency,[2],12.6 µM (active) and 3.98 µM (active)
same,outcome,[8],inactive
same,Potency,[9],> 46 µM (inactive) and > 20.6 µM (inactive)
same,Potency,[10],> 46 µM (inactive) and > 20.6 µM (inactive)
same,outcome,[11],inactive
CN1CCN(CCCN2c3ccccc3Sc3ccc(Cl)cc32)CC1,outcome,[1],inactive
same,Potency,[2],1 µM (active) and 2.51 µM (active)
same,"activity change, negative = inhibition",[7]; at 17.2 µM (top of the series),-28.9% (inactive)
same,outcome,[8],inactive
same,outcome,[11],inactive
